Reference: PubChem BioAssay (EPA / NIEHS)
Activity calls are given as the source filed them. The calls were made as follows: active = hit-call score of the fitted dose curve at least 0.9, where 1 is the maximum; inactive = score below 0.9.

Assay: CEETOX_H295R_DOC: CeeTox H295R High-throughput Steroidogenesis Assay for DOC (AID 2283439)
Details: actives raise or lower the signal
Procedure: CEETOX_H295R is a cell-based, multiplexed-readout assay that uses H295R, a human adrenal gland cell line, with measurements taken at 48 hours after chemical dosing in a 96-well plate.CEETOX_H295R_DOC is one of 23 assay component(s) measured or calculated from the CEETOX_H295R assay. It is designed to make measurements of hormone induction, a form of inducible reporter, as detected with absorbance signals by HPLC-MS-MS technology.Data from the assay component CEETOX_H295R_DOC was analyzed into 1 assay endpoint. This assay endpoint, CEETOX_H295R_DOC, was analyzed with bidirectional fitting relative to DMSO as the negative control and baseline of activity. Using a type of inducible reporter, gain or loss-of-signal activity using HPLC-MS-MS was used to understand synthesis of 11-Deoxycorticosterone in H295R cell line at 48hr of chemical exposure. To generalize the intended target to other relatable targets, this assay endpoint is annotated to the steroid hormone intended target family, where the subfamily is glucocorticoids.
Cell culture and media preparation procedures were conducted in accordance with OECD Test No. 456 guidelines, with minor modifications. H295R cells (ATCC CRL-2128) were expanded for 5 passages and frozen in batches in liquid nitrogen. Prior to the steroidogenesis assay, H295R cells were thawed and passed at least 4 times. The maximum passage was 10. Cells were maintained in a 1:1 mixture of DMEM/F12 supplemented with 5ml/L ITS+ Premix (BD Bioscience) and 12.5 ml/L Nu-Serum (BD Bioscience). After seeding cells into 96-well plates at 50-60% confluency, cells were allowed to adhere overnight. Prior to chemical testing, culture medium was replaced with 175 uL medium containing 10 uM forskolin to stimulate steroidogenesis for 48 hours. Following prestimulation, forskolin medium was replaced with medium containing test chemical solubilized in DMSO (ensuring a final concentration of 0.1% DMSO). Test chemicals were incubated for 48 hours, then the medium was removed and split into 2 vials containing approximately 75uL each, and stored at -80 C prior to hormone analysis. For steroid quantification, media samples were shipped to OpAns, LLC (Durham, NC) on dry ice, and samples were thawed to room temperature prior to liquid-liquid extraction. Steroid hormones were extracted from media samples using methyl tertbutyl ether (MTBE). An extra derivatization with dansyl chloride was included for estrogen (estrone and estradiol) detection only. Steroid hormones were separated by HPLC, eluted using a reverse phase C18 gradient with electrospray positive ionization, followed by quantification by tandem mass spectrometry (MS/MS). Data were acquired on a MassHunter Workstation Acquisition version B03.01 (Agilent Technologies, Inc.) and processed using MassHunter Quantitative Analysis for QQQ. Accuracy was determined for each hormone analyte from 3 standards to determine upper and lower limits of quantification (ULOQ and LLOQ, respectively) using a 7-point standard curve. Precision and accuracy of the extraction and quantification methods were calculated as the percent relative standard deviation (%RSD) of the spiked standards and percent spiked standard recovered, respectively. […] Test medium was removed following chemical exposure, and cell viability was evaluated in the same wells by MTT. MTT procedures were as follows: after removal of test medium, 500 uL of 0.5 mg/ml of 3-[4,5-dimethylthiazol-2-y]2,5-diphenyltetrazoliumbromide solution was added to the cells. Following a 4-hour incubation at 37 C and 5% CO2 to allow formazan-crystal formation, the MTT solution was removed and blue formazan salt crystals were solubilized using 500uL anhydrous isopropanol with shaking for 20 minutes. Absorbance was read at 570 and 650nm using a Packard Fusion microplate reader. Background correction of absorbance units was used to determine percent change relative to controls. […]

SMILES	outcome	AC50
c1cc(-c2ccncc2)ccn1	inactive	
Cc1c(C(=O)O)c(O)cc2c1C(=O)c1c(O)c([C@@H]3O[C@H](CO)[C@@H](O)[C@H](O)[C@H]3O)c(O)c(O)c1C2=O	inactive	
Oc1ccc2c(c1)OC[C@@H](N1CCC(O)(c3ccc(F)cc3)CC1)[C@H]2O	inactive	
Cc1cc(NC(=O)C(=O)O)cc(C)c1Oc1ccc(O)c2c1CCC2		37.6 µM (active)
Cc1cccc(Nc2cc(Cl)nc(SCC(=O)O)n2)c1C	inactive	
COc1ccc(C)cc1N	inactive	
Cc1nc(C)nc(N2C[C@@H](C)N(c3ccnc([C@@H](C)O)n3)[C@@H](C)C2)n1	inactive	
NC(=O)Cn1c(=O)cc(CCN2CCN(c3nccc4sccc34)CC2)c2ccc(F)cc21		16.9 µM (active)
COc1ccc2c(c1)c(CC(=O)O)c(C)n2C(=O)c1ccc(Cl)cc1	inactive	
CN1CCN(Cc2cc(-c3ccc4[nH]c(=O)oc4c3)co2)[C@@H](c2ccc(F)cc2)C1	inactive	
Nc1ccccc1N	inactive	
COC(=O)c1ccc(O)cc1	inactive	
Nc1ccc2c(c1)C(=O)c1ccccc1C2=O	inactive	
COc1ccc(S(=O)(=O)N2C(=O)[C@@](c3ccccc3OC)(N3C[C@H](O)C[C@H]3C(=O)N(C)C)c3cc(Cl)ccc32)c(OC)c1	inactive	
Cc1nc(-c2ccc3c(c2)CCN(CCC2CCC(NC(=O)/C=C/c4ccc(F)cc4)CC2)CC3)no1 (stereo not given)		0.0532 µM (active)
